The panel holds about 83,000 compounds, 20% with a hit somewhere; the sample as a whole holds those more often.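 Results are percent growth after 48 hours of single-concentration exposure. 100 means growth as in untreated cells, lower positive values show inhibition; negative values down to -100 show cell death.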 Unmarked numbers belong to inactive results. Activity calls are given as the source filed them. How the source made its calls: active means growth percent below 10; inactive means the rest.

Some test systems named below: NCI-H23 lung; NCI-H226 lung; NCI-H322M lung; HOP-62 NSCLC; NCI-H460 lung; HOP-92 NSCLC; NCI-H522 lung; A549/ATCC NSCLC; 786-0 renal; COLO 205 colon; DU-145 prostate; K-562 leukemia; MALME-3M melanoma; MDA-MB-231 breast; RXF 393 renal; SF-268 CNS; SF-295 CNS; SF-539 CNS; UACC-257 melanoma; M14 melanoma.
Common to all, as to test: NCI-60 one-dose screen, 48 h (100 = growth as untreated, 0 = no growth, -100 = all killed)
Common to all, as to settings: 10 µM unless noted

For the compound `N#CSc1c[nH]c2ccc(/C=C/C(=O)/C=C(/C=C/c3ccc4[nH]cc(SC#N)c4c3)OB(F)F)cc12`, the growth in the experiment with NCI-H23 lung is -28.3% (active); in the experiment on NCI-H226 lung, -66.1% (active); with NCI-H322M lung, 94.9%; in the experiment on HOP-62 NSCLC, 14.7%; with NCI-H460 lung, 3.07% (active); in the experiment with HOP-92 NSCLC it was -74.1% (active). The growth was -69.7% (active) in the experiment on NCI-H522 lung; 4.65% (active) with A549/ATCC NSCLC; -46.5% (active) in the experiment with 786-0 renal; -63.9% (active) in the experiment on COLO 205 colon; 1.62% (active) in the experiment on DU-145 prostate; -27.2% (active) with K-562 leukemia. For the same compound, the growth in the experiment on MALME-3M melanoma was -32.6% (active); in the experiment on MDA-MB-231 breast it was -35.9% (active); with RXF 393 renal, -64.4% (active); in the experiment on SF-268 CNS, 2.42% (active); in the experiment with SF-295 CNS, 35.7%; in the experiment on SF-539 CNS it was -13.2% (active). The growth was -29.8% (active) in the experiment on UACC-257 melanoma and -39.9% (active) with M14 melanoma.

In the case of `O=C(NCc1cccnc1)/C(=C\c1ccc(Br)cc1)S(=O)(=O)c1ccccc1`, the growth in the experiment with NCI-H23 lung is -43.7% (active); in the experiment with NCI-H226 lung it was 7.52% (active); in the experiment on NCI-H322M lung, 1.87% (active); in the experiment on HOP-62 NSCLC, -34.1% (active); in the experiment with NCI-H460 lung, -30.5% (active); in the experiment on HOP-92 NSCLC, -2.35% (active). Besides, the growth with NCI-H522 lung is -71.2% (active); in the experiment on A549/ATCC NSCLC it was -3.53% (active); in the experiment with 786-0 renal, -67.7% (active); in the experiment with COLO 205 colon, -84.2% (active); in the experiment on DU-145 prostate, -86.8% (active); with K-562 leukemia, 29.7%. Besides, the growth in the experiment on MALME-3M melanoma was -20.5% (active); in the experiment with MDA-MB-231 breast, -65.7% (active); in the experiment on RXF 393 renal it was -88% (active); in the experiment on SF-268 CNS it was -30.9% (active); in the experiment with SF-295 CNS, 13.9%; in the experiment with SF-539 CNS it was -59% (active). For the same compound, the growth with UACC-257 melanoma is -20.5% (active); with M14 melanoma, -41.1% (active).

As to `C[N+]1=C(/C=C\C=C\c2ccccc2)C(C)(C)c2ccccc21`, the growth was 18.7% with NCI-H23 lung; 63.8% in the experiment with NCI-H226 lung; 81.2% in the experiment with NCI-H322M lung; 52% in the experiment on HOP-62 NSCLC; 43.4% in the experiment with NCI-H460 lung; -7.51% (active) with HOP-92 NSCLC. Besides, the growth is -3.08% (active) in the experiment with NCI-H522 lung; 28% in the experiment with A549/ATCC NSCLC; 33.6% with 786-0 renal; -43.4% (active) with COLO 205 colon; 48.7% with DU-145 prostate; 4.69% (active) in the experiment with K-562 leukemia. In addition, the growth was -17.8% (active) in the experiment with MALME-3M melanoma; 9.89% (active) in the experiment on MDA-MB-231 breast; 38% with RXF 393 renal; 38.5% in the experiment on SF-268 CNS; 72.4% in the experiment with SF-295 CNS; 8.59% (active) with SF-539 CNS. For the same compound, the growth in the experiment with UACC-257 melanoma was 8.91% (active); in the experiment on M14 melanoma, 20.5%.

Consider `C#CCOc1cccc(Nc2ncc3ncn(C4CCN(C(=O)CCl)C4)c3n2)c1` (stereo not given), for which the growth in the experiment on NCI-H23 lung is 45.2% [6.25 µM]; with NCI-H226 lung, 23.3% [6.25 µM]; with NCI-H322M lung, 78.6% [6.25 µM]; in the experiment on HOP-62 NSCLC, 78.3% [6.25 µM]; in the experiment on NCI-H460 lung, 72.1% [6.25 µM]; with HOP-92 NSCLC it was 73% [6.25 µM]. Also, the growth in the experiment on NCI-H522 lung is -77.4% [6.25 µM] (active); in the experiment with A549/ATCC NSCLC, 78.5% [6.25 µM]; with 786-0 renal it was -4.37% [6.25 µM] (active); in the experiment with COLO 205 colon, -84% [6.25 µM] (active); in the experiment on DU-145 prostate, 84% [6.25 µM]; in the experiment with K-562 leukemia, 5.61% [6.25 µM] (active). Further, the growth with MALME-3M melanoma is 14.3% [6.25 µM]; in the experiment with MDA-MB-231 breast, 2.24% [6.25 µM] (active); in the experiment on RXF 393 renal it was -51.9% [6.25 µM] (active); with SF-268 CNS, 40.2% [6.25 µM]; in the experiment on SF-295 CNS, 89% [6.25 µM]; with SF-539 CNS it was 68.7% [6.25 µM]. Besides, the growth was 72.6% [6.25 µM] in the experiment with UACC-257 melanoma and 24% [6.25 µM] with M14 melanoma.

With `Clc1cccc(Nc2ncnc3ccc(-c4cncc(-n5cnnn5)c4)cc23)c1`, the growth in the experiment on NCI-H23 lung is 80%; in the experiment with NCI-H226 lung, 73%; in the experiment on NCI-H322M lung, 15.2%; in the experiment with HOP-62 NSCLC it was 83%; with NCI-H460 lung, 81.6%; with HOP-92 NSCLC, 21.7%. Further, the growth with NCI-H522 lung is 49.2%; in the experiment with A549/ATCC NSCLC, 55.7%; in the experiment with 786-0 renal it was 42.9%; in the experiment on COLO 205 colon it was 87.9%; with DU-145 prostate it was 43.5%; in the experiment with K-562 leukemia, 71.5%. In addition, the growth in the experiment with MALME-3M melanoma is 88.2%; with MDA-MB-231 breast, 67.3%; in the experiment with RXF 393 renal, 48.4%; in the experiment with SF-268 CNS it was 70.6%; with SF-295 CNS, 76.9%; with SF-539 CNS, 87.3%. Besides, the growth with UACC-257 melanoma is 92.9%; in the experiment on M14 melanoma, 53.2%.

Regarding `COc1cc(-c2nc(SCCC(C)C)nc(Nc3ccc(F)cc3)c2C#N)cc(OC)c1OC`, the growth in the experiment with NCI-H23 lung was 84.3%; in the experiment on NCI-H226 lung, 90.4%; in the experiment with NCI-H322M lung, 63.2%; in the experiment with HOP-62 NSCLC, 17.8%; with NCI-H460 lung, 21.4%; with HOP-92 NSCLC, 72.6%. Further, the growth in the experiment with NCI-H522 lung was 75%; in the experiment on A549/ATCC NSCLC it was 28.3%; in the experiment on 786-0 renal it was 46.1%; in the experiment on COLO 205 colon, 79.6%; in the experiment on DU-145 prostate, 66.2%; with K-562 leukemia, 85.2%. In addition, the growth in the experiment with MALME-3M melanoma is 94.4%; in the experiment on MDA-MB-231 breast, 38.4%; in the experiment with RXF 393 renal it was 95.5%; with SF-268 CNS, 65.9%; with SF-295 CNS it was 85.4%; in the experiment with SF-539 CNS, 52.3%. For the same compound, the figures for the growth in the experiment on UACC-257 melanoma and in the experiment on M14 melanoma were 103% and 91%, respectively.

On to `Nc1n[nH]c2cccc(C#Cc3cccc(NC(=O)c4ccc(N5CCOCC5)c(C(F)(F)F)c4)c3)c12`, for which the growth in the experiment with NCI-H23 lung is 13.5%; in the experiment with NCI-H226 lung it was -0.121% (active); in the experiment on NCI-H322M lung, 10.4%; with HOP-62 NSCLC, 16.8%; with NCI-H460 lung, 18.7%; in the experiment with HOP-92 NSCLC, -47.1% (active). For the same compound, the growth in the experiment on NCI-H522 lung is 9.42% (active); in the experiment with A549/ATCC NSCLC, 13%; with 786-0 renal, -39.4% (active); with COLO 205 colon, -18.2% (active); with DU-145 prostate it was 25.7%; in the experiment on K-562 leukemia it was 0.995% (active). The growth was 11.2% with MALME-3M melanoma; -22.3% (active) in the experiment on MDA-MB-231 breast; -66% (active) in the experiment on RXF 393 renal; 23.4% in the experiment with SF-268 CNS; -36.9% (active) with SF-295 CNS; -56% (active) with SF-539 CNS. In addition, the growth in the experiment with UACC-257 melanoma is 17.6%; with M14 melanoma, 3.69% (active).

On to `CCOC(=O)c1ccc(Nc2ncnc3c2cnn3-c2cccc(F)c2)cc1`, for which the growth was 110% in the experiment on NCI-H23 lung; 94.6% with NCI-H226 lung; 102% with NCI-H322M lung; 93.7% with HOP-62 NSCLC; 102% with NCI-H460 lung; 90.6% in the experiment with HOP-92 NSCLC. Besides, the growth with NCI-H522 lung was 91.9%; in the experiment on A549/ATCC NSCLC, 102%; in the experiment with 786-0 renal, 104%; with COLO 205 colon it was 113%; with DU-145 prostate, 106%; in the experiment with K-562 leukemia it was 96.7%. For the same compound, the growth is 103% in the experiment on MALME-3M melanoma; 93.3% in the experiment on MDA-MB-231 breast; 105% in the experiment on RXF 393 renal; 94.2% with SF-268 CNS; 100% in the experiment on SF-295 CNS; 98.5% in the experiment with SF-539 CNS. Moreover, the growth with UACC-257 melanoma was 99.6%; in the experiment with M14 melanoma it was 99.1%.

(Values after PubChem BioAssay (NCI).)
